HT1080NT lethal: qHTS for induction of synthetic lethality in tumor cells producing 2HG: qHTS for the HT-1080-NT fibrosarcoma cell line. HT-1080-NT fibrosarcoma viability, CellTiter-Glo ATP luminescence, 48 h. 360,000 compounds, 1.6% hits. Potency, µM (doses to about 46.1 µM), actives largely listed as cytotoxic;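 also: NT is the 2HG producing partner of a matched IDH1 knockdown line; nearly all actives have a fitted effect of over 55% in size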
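HT-1080-NT; 750 cells/well; 5% FBS RPMI; 48 h compound, 37 degrees C; CellTiter-Glo luminescence; curve fitting and curve-class assignment.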
HT1080 IDH1KD tx: qHTS for induction of synthetic lethality in tumor cells producing 2HG: qHTS for the HT-1080-IDH1KD cell line | 360,000 compounds, 2% hits | Potency, µM (titrated, usually from 46.1 µM), usual class: cytotoxic | HT-1080 IDH1 knockdown viability, ATP luminescence, 48 h | AID 686971, 2013
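After a 2 h attachment period, IDH1KD HT-1080 cells took pin-transferred compound for 48 h at 37 °C; ATP-based luminescence after 10 min room-temperature reagent incubation reported viability.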
IL-1B inflam inh: qHTS for Inhibitors of Inflammasome Signaling: IL-1-beta AlphaLISA Primary Screen; THP-1 LPS/ATP IL-1B secretion, AlphaLISA, 16 h; hits give low values; activity change, % at 57.5 µM; 360,000 compounds, 4.7% hits; AID 743279, 2014; in the data active = activity change below about -50%; inconclusive = mostly about -30% to -49%
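THP-1 cells pretreated 1 hr with compounds (up to 57.5 uM final), then stimulated with LPS (250 ng/mL final) plus ATP (1.25 mM final); secreted IL-1B measured by AlphaLISA after 16 hr, decreased signal indicating inhibition.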
DT40 TDP1 no CPT: qHTS for Inhibitors of human tyrosyl-DNA phosphodiesterase 1 (TDP1): qHTS in cells in absence of CPT. DT40 Tdp1-/- hTDP1 cells, no CPT, ATP luminescence, 48 h. Potency, µM (titrated, usually from 46.2 µM), most hits filed as inhibitors. 420,000 compounds, 15% hits. AID 686978, 2013; also: nearly all actives have a fitted effect of over 55% in size
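DT40 Tdp1-/-;hTDP1 cells, no CPT (DMSO vehicle only), 400 cells/well; compounds pin-transferred; ≥48 hr, 37 °C; CellTiter-Glo 30 min RT dark, luminescence read.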
TDP1 cell CPT: qHTS for Inhibitors of human tyrosyl-DNA phosphodiesterase 1 (TDP1): qHTS in cells in presence of CPT; chicken DT40 Tdp1-/-;hTDP1 cells + 20 nM CPT, ATP luminescence, 48 h; Potency, µM (top dose mostly 46.2 µM), most hits filed as inhibitors; 420,000 compounds, 12% hits; also: nearly all actives have a fitted effect of over 55% in size
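Chicken DT40 Tdp1-/- cells complemented with human TDP1, 400 cells/well, exposed to compounds plus 20 nM camptothecin for at least 48 h at 37 C; viability read as ATP content by CellTiter-Glo luminescence.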
12-LOX inh: Primary qHTS assay for inhibitors of human arachidonate 12S-lipoxygenase (ALOX12): Round 2; Polyunsaturated fatty acid lipoxygenase ALOX12 (Homo sapiens), P18054; purified 12hLO, xylenol orange hydroperoxide absorbance; Potency, µM (top dose mostly 108 µM), hits mostly inhibitors; 580,000 compounds, 1.1% hits; AID 1671190, 2021
Target sequence (P18054 whole entry, looked up): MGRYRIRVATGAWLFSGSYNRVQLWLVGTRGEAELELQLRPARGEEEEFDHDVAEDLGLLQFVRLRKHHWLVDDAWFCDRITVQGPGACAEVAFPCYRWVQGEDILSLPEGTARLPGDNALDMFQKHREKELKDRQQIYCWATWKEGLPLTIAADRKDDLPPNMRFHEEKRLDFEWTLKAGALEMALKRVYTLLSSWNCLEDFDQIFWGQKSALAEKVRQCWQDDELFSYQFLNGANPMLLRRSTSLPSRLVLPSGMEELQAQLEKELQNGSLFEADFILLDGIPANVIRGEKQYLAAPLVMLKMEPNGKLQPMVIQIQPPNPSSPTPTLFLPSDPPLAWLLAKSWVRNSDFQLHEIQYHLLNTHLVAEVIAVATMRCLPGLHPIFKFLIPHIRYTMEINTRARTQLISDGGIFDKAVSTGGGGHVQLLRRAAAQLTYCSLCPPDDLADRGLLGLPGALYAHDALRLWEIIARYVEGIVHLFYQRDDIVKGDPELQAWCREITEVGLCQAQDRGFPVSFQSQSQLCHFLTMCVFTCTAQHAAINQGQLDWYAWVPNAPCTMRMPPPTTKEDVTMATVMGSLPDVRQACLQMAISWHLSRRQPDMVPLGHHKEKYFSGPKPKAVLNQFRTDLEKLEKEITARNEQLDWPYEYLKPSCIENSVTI
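Purified human 12hLO at 150 nM in 25 mM Hepes, 0.01% Triton X-100, pH 7.0, preincubated 15 min at room temperature with compound. Reaction started with 40 uM arachidonic acid, 30 min at room temperature. Hydroperoxide measured by Fe-xylenol orange, 573/405 nm absorbance ratio.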
Hits are given with their value; . = inactive; ? = inconclusive; / = no result given. The sample as a whole holds a higher share of hits than the screen did. Unless noted, calls follow the shape of the dose curve; as a rule, active = well fitted curve in the direction sought with a large enough effect; inconclusive = small, poorly fitted or top-dose-only effect, or another doubt; inactive = no such curve, though single readings can be large; an effect the other way counts as inactive or inconclusive.

SMILES | HT1080NT lethal | HT1080 IDH1KD tx | IL-1B inflam inh | DT40 TDP1 no CPT | TDP1 cell CPT | 12-LOX inh
COc1ccc(-c2cnc(C)o2)cc1S(=O)(=O)Nc1ccc(F)cc1 | / | / | / | / | / | .
O=C(Nc1ccc(Cl)c(S(=O)(=O)N2CCOCC2)c1)c1cccs1 | . | . | . | ? | ? | .
CCOc1ccccc1NC(=O)C(NCC1(N2CCCCC2)CCCCC1)c1ccccc1 (stereo not given) | . | . | ? | 16.4µM | ? | .
COc1ccc(CNC(=O)C2CC(c3ccccc3[N+](=O)[O-])=NO2)cc1 (stereo not given) | . | . | . | . | . | .
COc1cccc(-c2cncnc2NCc2cccc(C)c2)c1 | / | / | / | 23µM | ? | ?
Cn1c(=O)c2c(ncn2CC(=O)Nc2cccc(Br)c2)n(C)c1=O | / | / | / | / | / | .
CCN1C(=O)[C@H]2[C@@H](c3ccc(-c4ccc(OC)cc4)c(OC)c3)N[C@@](CC(C)C)(C(=O)OC)[C@H]2C1=O | . | . | . | ? | ? | .
CCOC(=O)CNC(c1ccccc1)c1cc(Br)ccc1NC(=O)c1ccc(Cl)cc1 (stereo not given) | / | / | / | 6.5µM | 10µM | .
COc1ccc(N(C(C)C(=O)Nc2ccc(S(=O)(=O)N3CCCCC3)cc2)S(C)(=O)=O)cc1 (stereo not given) | . | . | . | 29.1µM | ? | .
CC(=O)Nc1ccc(SC[C@H](c2ccccc2)N2CCN(CCc3ccccc3)CCC2=O)cc1 | / | / | / | / | / | .
Cc1cccc(NC(=O)CSc2cccc3cccnc23)c1C | . | . | . | . | . | ?
CCOC(=O)c1cnc2ccccc2c1Nc1ccc(OCC)cc1 | / | / | / | / | / | .
CCCc1nc(SCC(=O)N2CCC(C)CC2)c2c(=O)n(C)c(=O)n(C)c2n1 | . | . | ? | 11.6µM | 16.4µM | .
COC1CCCN(C(=O)c2ccc(OC3CCN(S(=O)(=O)N(C)C)CC3)cc2)C1 (stereo not given) | . | . | . | ? | . | .
O=C(O)/C=C/C(=O)Nc1ccc(SC(F)(F)C(F)(F)C(F)(F)F)cc1 | . | . | -54 | . | . | .
CCOC(=O)C1=C(N)Oc2ccc(Br)cc2[C@@H]1[C@@H](C#N)C(=O)OCC | / | / | / | . | . | 10µM
CCCOc1ccccc1C1CC(=O)NC(C)=C1C(=O)OCC(C)C (stereo not given) | . | ? | . | 16µM | 21µM | ?
COc1ccc(-c2nc3sc(CCNC(=O)Cc4ccc(F)cc4)c(C)n3n2)cc1 | / | / | / | 16µM | 16µM | .
O=C1c2ccccc2NC(c2ccc(Br)o2)N1O (stereo not given) | / | / | / | / | / | .
O=C(Nc1ccc2c(c1)OCCO2)C(c1ccccc1F)n1c(=O)c(-c2ccco2)nc2ccccc21 (stereo not given) | . | . | . | ? | 8.2µM | ?
O=C(COc1ccc(Cl)cc1Cl)NCCc1csc(-c2ccncc2)n1 | / | / | / | / | / | .
CN(C)c1nc(-c2cn(CCC#N)c3ccccc23)cs1 | ? | 26µM | . | ? | ? | ?
COCCN(CCOC)CC(O)COC(c1ccccc1)c1ccccc1 (stereo not given) | . | . | . | 14.6µM | . | /
O=C(NC12CC3CC(CC(C3)C1)C2)C12CC3CC(C1)CC(n1cnc(Cl)n1)(C3)C2 | . | . | . | 16µM | 21µM | .
O=C(c1cc(S(=O)(=O)N2CCOCC2)ccc1F)N(CCc1ccccc1)Cc1ccccc1 | . | . | ? | 23µM | ? | .
SMILES | HT1080NT lethal | HT1080 IDH1KD tx | IL-1B inflam inh | DT40 TDP1 no CPT | TDP1 cell CPT | 12-LOX inh
COCCOC1CCN(C(=O)Nc2ccc(C(=O)OC)cc2)CC1 | / | / | / | / | / | .
COc1cc(OC)cc(-c2nc(C3CC(=O)N(c4ccc(F)c(Cl)c4)C3)no2)c1 (stereo not given) | / | / | / | / | / | .
Cn1c(=O)c2c(ncn2CCCC(=O)Nc2ccc(I)cc2)n(C)c1=O | / | / | / | / | / | .
CCCCC1=CC2=C(c3ccco3)C(=O)C(C)(OC(=O)c3ccc(OC)cc3)C(=O)C2=CN1CCCOC(C)C (stereo not given) | . | . | . | 6.51µM | 5.17µM | ?
Cc1ccccc1CNC(=O)[C@@]12CCCC[C@H]1N(C)C(=O)CC2 | / | / | / | / | / | .
COc1cccc(CNC(=O)Cn2ncc3c4ccccc4n(Cc4ccccc4)c3c2=O)c1 | / | / | / | . | . | ?
CCOc1ccc(CCNc2ccc3nnc(-c4ccccc4)n3n2)cc1OCC | . | . | . | ? | 16.4µM | .
CC(=O)C1=C(C)NC(SCC(=O)Nc2nc3ccccc3s2)=C(C#N)C1c1ccc(Cl)cc1 (stereo not given) | . | . | . | 18µM | ? | ?
COc1cc(CN2CCN(S(=O)(=O)c3ccc(NC(C)=O)cc3)CC2)cc(OC)c1OC | / | / | / | / | / | .
CNc1ncnc2c1ncn2[C@H]1CN(Cc2cccc3ccccc23)C[C@@H](CO)O1 | . | . | . | ? | 23µM | .
O=C(NCCc1ccccn1)C1CCN(c2ccc(C(F)(F)F)cn2)CC1 | / | / | / | / | / | .
CC(C)Cc1nc(Nc2ccccc2C#N)c2nnn(Cc3ccccc3)c2n1 | ? | 18µM | ? | ? | . | .
Cc1ccsc1C(=O)Nc1ccccc1N1CCCC1 | . | . | . | 13µM | ? | ?
O=C(c1nnc(CNc2ccc(OC(F)(F)F)cc2)n1-c1ccccc1)N1CCC[C@@H]1CN1CCCC1 | / | / | / | / | / | .
CCOc1cc(/C=C2\C(=O)N(CCc3ccc(OC)c(OC)c3)C(C)=C2C(=O)OC)ccc1O | . | . | ? | 23µM | ? | ?
CCOC(=O)C1=C[C@@H](CC)N(S(=O)(=O)c2ccc(C)cc2)[C@H]1c1cccc(Cl)c1 | . | ? | . | 21µM | ? | .
COCCn1ncc(N2CCC(NC(=O)Cc3ccc(F)cc3)CC2)cc1=O | / | / | / | / | / | .
Cc1nc(CN(C)C(=O)c2cc(COc3ccc4ncccc4c3)on2)cs1 | 4.1µM | ? | . | 5.8µM | 5.8µM | .
CC1Cc2ccccc2N1C(=O)COC(=O)/C=C/c1ccc(F)cc1 (stereo not given) | . | . | . | . | . | ?

Compound activity (PubChem)
